A short description of this assay: differential killing of epithelial or mesenchymal cells, primary screen, imaging, PC-3E GFP, TEM4-18 mCherry, co-culture (AID 1345086).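 Further: cells exposed to compound for 72 h before imaging.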 As to conditions: imaging cell counts, measured here: epithelial PC-3E GFP cell survival, at 1 µM.
Compound `COc1cc([C@@H]2c3cc4c(cc3[C@H](OC(C)=O)C3COC(=O)[C@H]32)OCO4)cc(OC)c1OC` (stereo partly specified) yielded a normalised cell number of 0.19. The value for `CCC(C)C(=O)O[C@@H]1C[C@@]2(C)[C@H](c3ccoc3)OC(=O)CC23OC2(C)O[C@]14C1(C)[C@@H](CC(=O)OC)C5(C)CC1(O)[C@](O)(C5OC(=O)C1(C)OC1C)[C@@H](OC(C)=O)[C@]34O2` (stereo partly specified) was 0.97; that for `COc1cc(O)c(C(=O)O)c(-c2cc(O)c(O)cc2C)c1` was 0.82. `CC[C@H](C)/C=C(C)/C=C/C1=CC2=C(Cl)C(=O)[C@](C)(OC(C)=O)C(=O)C2=CO1` gave a normalised cell number of 0.96.

Take `CC[C@H](c1cccc(O)c1)[C@@H](C)CN(C)C`: the normalised cell number is 1.05. Then `CC1NCCc2cc(O)c(O)cc21` (stereo unspecified), with 1.11; and `CN1CC[C@@]2(C)c3cc(O)ccc3N(C)[C@@H]12`, with 0.88; and `C/C=C(\C)C(=O)O[C@H]1C[C@@H](OC(C)=O)[C@@]2(C(=O)OC)CO[C@@H]3C2[C@]12CO[C@](O)(C(=O)OC)[C@H]2[C@](C)(C12O[C@@]1(C)[C@H]1C[C@H]2OC2OC=C[C@@]21O)[C@@H]3O` (stereo partly specified), with 0.89. Then `CC(=O)OCC1=C(C(=O)O)N2C(=O)[C@@H](N)C2SC1` (stereo partly specified), with 0.96; and `Cc1ncc(C[n+]2csc(CCO)c2C)c(=O)[nH]1`, with 1.27. With `Fc1ccc(C2CCNCC2COc2ccccc2)cc1` (stereo unspecified), the normalised cell number is 1.28. Then `COc1cc(=O)oc(/C=C/C=C/C=C/C(C)=C/[C@@]2(C)O[C@@H](C)[C@@](C)(O)[C@@H]2O)c1C`, with 0.87; and `C[C@@H]1CC[C@H]2[C@@H](C)C(=O)O[C@@H]3O[C@]4(C)CC[C@@H]1[C@]32OO4`, with 0.97. As to `Nc1ccc(-c2ccccc2)cc1`, the normalised cell number came out at 0.96.

Compound `COc1cc(O)c2c(=O)oc3cc(O)cc(C)c3c2c1` registered a normalised cell number of 1.19. Compound `CC(C)[C@@H]1CC[C@](O)(CCl)[C@@H]2C(=O)OCC(C(=O)O)=C[C@H]21` returned a normalised cell number of 1. `N#Cc1cc(I)c(O)c(I)c1` yielded a normalised cell number of 1.08. The value for `C[CH2][Hg+].O=C([O-])c1ccccc1[S-].[Na+]` was 0.18; that for `C[C@H]1COc2c(N3CCNCC3)c(F)cc3c(=O)c(C(=O)O)cn1c23` was 1.08; that for `CCSCCC(N)C(=O)O` (stereo unspecified) was 1.26. `O=[N+]([O-])c1ccc(CN2CCNCC2)cc1` returned a normalised cell number of 1.45.

Consider `CN1C(=O)c2ccccc2NC(=O)[C@@H]1Cc1ccccc1`, for which the normalised cell number came out at 1.1. Then `CCC(C)[C@H]1O[C@]2(C=C[C@@H]1C)C[C@@H]1C[C@@H](C/C=C(\C)[C@@H](OC3C[C@H](OC)C(O[C@H]4C[C@H](OC)[C@@H](O)[C@H](C)O4)[C@H](C)O3)[C@@H](C)/C=C/C=C3\COC4[C@H](O)C(C)=C[C@@H](C(=O)O1)[C@]34O)O2` (stereo partly specified), with 0.88; and `CCC(C)C(=O)O[C@@H]1C[C@@]2(C)[C@H](c3ccoc3)OC(=O)CC23OC2(C)OC34[C@H](OC(=O)C(C)C)C3(O)[C@@H](OC(=O)C5(C)OC5C)[C@@]5(C)C[C@]3(O)[C@@](C)([C@H]5CC(=O)OC)C14O2` (stereo partly specified), with 0.98. Consider `COc1cc2c(c3oc4cccc(O)c4c(=O)c13)[C@@H]1C=CO[C@@H]1O2`, for which the normalised cell number came to 1.04. The value for `O=C1CC2OCC=C3CN4CC[C@]56c7ccccc7N1C5[C@H]2[C@@H]3CC46` (stereo partly specified) was 1.02.
